Hit rate of the full screen: of about 190,000 compounds, about 810 (0.43%) were called active. This is one part of a sample in which actives are shown more often than they occur. A number with no mark means an inactive call. Rule as the data show it: active = inhibition above about 50%; inactive = the rest.
molecular target: Mannose-6-phosphate isomerase (Homo sapiens) (UniProt P34949); assay: inhibitors of human PMI, primary screen, biochemical, fluorescence intensity, coupled assay (AID 1209); details: purified PMI enzyme, at 20 µM, active compounds read high;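 also: plate controls were DMSO vehicle for no effect and wells lacking substrate for full effect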
Sequence (P34949 whole entry, looked up): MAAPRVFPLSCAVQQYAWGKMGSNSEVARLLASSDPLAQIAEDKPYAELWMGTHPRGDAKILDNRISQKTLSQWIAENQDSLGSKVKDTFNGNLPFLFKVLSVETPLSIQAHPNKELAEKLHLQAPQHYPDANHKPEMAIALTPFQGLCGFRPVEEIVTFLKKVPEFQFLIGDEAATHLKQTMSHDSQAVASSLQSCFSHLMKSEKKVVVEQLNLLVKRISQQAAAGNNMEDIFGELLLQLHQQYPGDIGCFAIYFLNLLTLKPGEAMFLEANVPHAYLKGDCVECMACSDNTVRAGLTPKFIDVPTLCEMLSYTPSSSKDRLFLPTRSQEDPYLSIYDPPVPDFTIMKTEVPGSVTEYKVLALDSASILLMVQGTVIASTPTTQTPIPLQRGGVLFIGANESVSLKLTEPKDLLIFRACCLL

SMILES | inhibition
c1ccc(-c2csc(Nc3ncccn3)n2)cc1 | -2.2%
Cc1cccc(NC(=O)C2CCN(S(=O)(=O)c3c(C)nn(C)c3C)CC2)n1 | 8.4%
CCOC(=O)c1sc(NC(=O)c2cc(-c3ccc(C)cc3)nc3ccccc23)c(C#N)c1C | 67.7% (active)
COc1ccc(NC(=O)c2ccc3nc[nH]c3c2)c(OC)c1 | 8.4%
CCOC(=O)c1[nH]c2ccc(OC)cc2c1NC(=O)/C=C/c1ccc2c(c1)OCO2 | -2.7%
COc1cccc(NC(=O)C2CC(=O)N=C(N)S2)c1 (stereo not drawn) | 15.2%
Cc1c(Br)c([N+](=O)[O-])nn1CC(=O)NCc1ccccc1 | 1.2%
Cc1noc(C)c1CSc1nc2cc(S(=O)(=O)N3CCOCC3)ccc2o1 | 53.1% (active)
O=C(CSc1nnc2ccccn12)NNC(=O)c1ccccc1 | -2.1%
Cc1ccc(OCc2nnc(NC(=O)c3ccco3)s2)cc1 | -5.1%
COC(=O)C(N)Cc1ccc(O)cc1 (stereo not drawn) | -4.5%
Cc1cc(-c2ccc(N3C(=O)CCC3=O)c(C)c2)ccc1N1C(=O)CCC1=O | 1.5%
COc1ccc(N2CCC(CNC(=S)Nc3cccc(C)c3)C2)cc1 (stereo not drawn) | 44.7%
O=c1oc2cc(OCc3ccc(C(F)(F)F)cc3)ccc2cc1-c1ccccn1 | -7%
CN(C)S(=O)(=O)c1cccc(C(=O)NCCc2ccccc2)c1 | 3.3%
COC(=O)c1c(NC(=O)c2ccco2)sc(C)c1C | 5%
CCCCNC(c1ccccc1)c1ccncc1 (stereo not drawn) | 6.1%
CCC1(C)SC(N)=NN1C(C)=O (stereo not drawn) | 7.1%
CCn1nc(CC(=O)Nc2nnc(CC(=O)N3CCCCC3)s2)c2ccccc2c1=O | 4.6%
COc1ccc(-c2nc(-c3ccccc3)c(-c3cc([N+](=O)[O-])ccc3C)[nH]2)cc1O | 22.5%
Cc1ccc(C(=O)N/N=C/c2ccc(-c3ccccc3[N+](=O)[O-])o2)cn1 | 52.2% (active)
CCn1c(N)c(C(N)=O)sc1=S | 18.4%
O=C(c1ccc(OCC2CCCO2)cc1)N1CCc2ccccc2C1 (stereo not drawn) | 2.4%
Cc1cc([N+](=O)[O-])nn1CCCC(=O)Nc1sc2c(c1C(N)=O)CCC(C)C2 (stereo not drawn) | 9.5%
CCCCN(C(=O)c1ccc(NC(=O)C(C)C)cc1)c1ccccc1 | 8.2%
CCc1ccc(C(=O)COC(=O)c2nn(C)c(=O)c3ccccc23)cc1 | -3.7%

SMILES | inhibition
O=C(CN1C(=O)c2cccc3cccc(c23)C1=O)N1CCOCC1 | 24.7%
COc1ccc(-n2ccnc2SCC(=O)NC2CCCC2)c(OC)c1 | -3.3%
Cc1ccc(-n2c(N)c(C(=O)N3CCCCC3)sc2=S)cc1 | 22.6%
N#CC1=C2SCN(Cc3ccco3)CN2C(=O)CC1c1cccc2ccccc12 (stereo not drawn) | 55% (active)
CNCCOc1ccccc1C(C)(C)C | 5.9%
CCN(CC)CCNC(=S)Nc1ccc(F)cc1 | -2.1%
c1ccc(Cc2nnc3sc(-c4cccs4)nn23)cc1 | 8.2%
O=C(Nc1cccc(S(=O)(=O)Nc2ccccc2F)c1)c1ccc2ccccc2n1 | 70.4% (active)
Cn1c(=O)c2c(nc(CN3CCOCC3)n2CCCO)n(C)c1=O | -8.2%
COc1ccc2c(c1)-c1nc(NC(=O)c3cccs3)sc1CC2 | 26.3%
Cc1cc2oc(=O)cc(CN3CCCc4ccccc43)c2cc1C | -11.2%
COCc1ccc(O)c2ncccc12 | 23.7%
Cc1cc(C)n2ncnc2n1 | 5.9%
CC(C)N(CC#CCC(O)(c1ccccc1)C1CCCC1)CCO (stereo not drawn) | 58.1% (active)
O=C(CSc1ccc([N+](=O)[O-])cc1)Nc1cccc(S(=O)(=O)Nc2ccccc2F)c1 | 62.2% (active)
CC(=O)Oc1ccc2c(=O)c(N3C(=O)c4ccccc4C3=O)c(C)oc2c1C | 14.5%
COc1cccc(NC(=S)Nc2cccnc2)c1 | 10.6%
CC(=O)N(Cc1ccc(Br)cc1)c1cccc(C)c1C | 5.3%
CC1C(=O)Nc2ccccc2N1C(=O)C1CC1 (stereo not drawn) | -18%
COc1ccc(C2=Nn3c(nnc3-c3ccco3)SC2)cc1 | -15.3%
CN=c1scc(C)n1/N=C/c1ccc(O)cc1 | 12.4%
CCCSc1nnc2nc(C)cc(C)n12 | -2.6%
COC(=O)c1ccc2c(c1)C(C)(C)C(/C=C/c1ccccc1O)=[N+]2C | 39.9%
Cc1ccc(Cl)cc1N1CCN(C(=O)CN2C(=O)c3cccc4cccc2c34)CC1 | 12.6%
Cc1ccc(NC(=O)NC(=O)CN2C(=O)NC3(CCCCCCC3)C2=O)c(C)c1 | 9.5%
O=C(Nc1nc(-c2ccccc2)cs1)C1COc2ccccc2O1 (stereo not drawn) | 9.1%

SMILES | inhibition
CCOC(=O)C1CCN(S(=O)(=O)c2ccc(CC)cc2)CC1 | -5.3%
O=C(NCc1ccco1)c1cnn2c1NC(c1ccccc1)CC2C(F)(F)F (stereo not drawn) | -6.3%
S=c1[nH]c2ccc(Cl)cc2[nH]1 | 50.2% (active)
CCCCN1C(=O)Cc2c1nc(N)c1c(N)nc(N(CCC)CCC)c(C#N)c21 | 21.8%
O=C(c1cc(-c2ccco2)on1)N1CCOCC1 | 20.8%
O=C(CCc1ccccc1)OCC(=O)c1cccc([N+](=O)[O-])c1 | 3.7%
O=C(Nc1ccccc1N1CCOCC1)c1cc(-c2ccncc2)nc2ccccc12 | 4.3%
Cc1c(C(=O)N/N=C/c2ccccc2)[nH]c2ccc(Cl)cc12 | 2.8%
Cc1ccc(/C=N\NC(=O)C2COc3cc4ccccc4cc3O2)o1 (stereo not drawn) | 5%
CCOC(=O)C(NC(=O)CC)(Nc1ccc(S(=O)(=O)Nc2ncccn2)cc1)C(F)(F)F (stereo not drawn) | 0.5%
CCOC(=O)c1c(N)sc(C(=O)OCCOC)c1C | 51% (active)
O=C(CSc1ccc(-c2ccccn2)nn1)c1ccc(F)cc1 | 62.5% (active)
Cc1cc2c(C)cc(=O)oc2c2c1NCCC2 | 25.3%
CC(C(=O)Nc1ccccc1C(=O)O)n1c(C(F)(F)F)nc2ccccc21 (stereo not drawn) | 1.2%
COC(=O)c1c(NC(=O)/C=C/c2ccco2)sc2c1CCC2 | -2.8%
CC1(C)CC(N2CCCC2)=CC(=[N+]2CCCCCC2)C1 | 62.8% (active)
CCOc1cc(C2C(C(=O)O)c3cc(OCC)c(OCC)cc3C(=O)N2C)ccc1O (stereo not drawn) | 6%
CS(=O)(=O)N(CC(=O)NC1CC1)c1cccc(F)c1 | 6.9%
O=C(COC(=O)c1cccc(Cl)c1)Nc1cc(Cl)ccc1Oc1ccccc1 | 18.8%
COC(=O)c1c(N2C(=O)CC(Sc3ccccc3C(=O)O)C2=O)sc(C)c1C (stereo not drawn) | -16.2%
COc1cccc(C(=O)/C=C/c2ccc(N3CCCCC3)c([N+](=O)[O-])c2)c1 | 14.3%
CCC1C(=O)N(C)CCc2ccccc21 (stereo not drawn) | -5.7%
Cc1ccc(/C=C2\SC(=S)N(Cc3ccccc3)C2=O)o1 | 18.3%
COc1ccc2[nH]c(=S)[nH]c2c1 | 16.4%
Cc1ccc(C)c(N2CCN(C(c3ccc(N(C)C)cc3)c3nnnn3C(C)(C)C)CC2)c1 (stereo not drawn) | 12.6%
N#Cc1cnn2ccc(-c3ccc4c(c3)CCC4)nc12 | 0.4%

SMILES | inhibition
COc1ccc(NC(=S)Nc2ccc3nc(C)c(C)nc3c2)cc1 | 45%
COCCNC(=S)NCCc1ccc(Cl)cc1Cl | -1.5%
CCCC(=O)C1=C(O)C(c2cccc(Oc3ccccc3)c2)CCC1=O (stereo not drawn) | -21%
CCn1c2ccccc2c2nc3cc(S(=O)(=O)N4CCOCC4)ccc3nc21 | 70.3% (active)
O=c1[nH]c2ccccc2n2cnnc12 | -5.1%
CCOC(=O)c1sc(NC(=O)CSc2n[nH]c(-c3ccccc3)n2)c(C#N)c1C | 51.7% (active)
O=C(CCNc1ccc(F)cc1)c1cccc([N+](=O)[O-])c1 | 47.5%
C=C(C)C1Cc2c(C)nn(-c3ccccn3)c2C1 (stereo not drawn) | -7.4%
O=C1CCN2C=Nc3cccc4ccc1c2c34 | 84.5% (active)
CCc1ccc(NC(=O)c2ccccc2SC)cc1 | 7.2%
CS(=O)(=O)N1N=C(c2ccc(Br)cc2)CC1c1cccs1 (stereo not drawn) | 12.1%
COc1ccc(C(=O)Nc2nc3c(s2)Cc2cc(OC)ccc2-3)cc1 | -2.4%
Cc1ccc(C)c(N(CC(=O)N/N=C/c2ccc(-c3ccc([N+](=O)[O-])cc3)o2)S(=O)(=O)c2ccccc2)c1 | 10.6%
CC(Sc1sc(=S)sc1SC(C)C(=O)O)C(=O)O (stereo not drawn) | -15.4%
CC1=CC(C)(C)Nc2ccc(OC(=O)CN3C(=O)c4ccccc4C3=O)cc21 | 16.6%
Cc1ccc(-n2c(=S)[nH]c3sc4c(c3c2=O)CCc2ccccc2-4)cc1 | 10.4%
Cc1cc(C)c(C#N)c(Cl)n1 | 21%
CCC(=O)NC(c1cccs1)c1ccc2cccnc2c1O (stereo not drawn) | 33.8%
COc1ccc(N/C=C2\CCc3ccccc3C2=O)cc1 | 97.9% (active)
CCN(CC)CCN(C(=O)c1ccc([N+](=O)[O-])cc1)c1nc2ccc(OC)cc2s1 | 1.1%
CCOC(=O)c1c(C2COc3ccccc3O2)csc1NC(=O)c1ccccc1 (stereo not drawn) | 15.6%
O=C(N/N=C/c1ccccc1C(=O)O)C(=O)N1CCCCC1 | 2.7%
COC(=O)c1c(NC(=O)C2CC=CCC2C(=O)O)sc(C(N)=O)c1C (stereo not drawn) | 7.3%
Cc1ccc(S(=O)(=O)NCC(=O)N(CC(=O)NC(C)(C)C)Cc2cccs2)cc1 | -16%
COc1cc(C(=S)N2CCN(c3cccc(Cl)c3)CC2)ccc1O | 58.8% (active)

Reference: PubChem BioAssay AID1209 (Sanford-Burnham Center for Chemical Genomics, 2008)
